The values below come from PubChem BioAssay (EPA / NIEHS).

The structures appear in SMILES notation. Inconclusive results are not listed. The source made the active and inactive calls. Rule for the calls: active = hit-call score of the fitted dose curve at least 0.9, where 1 is the maximum; inconclusive = response in the unintended direction; inactive = score below 0.9.

Sequence of human Vitamin D Receptor (VDR), VDR (gene 7421) (P11473 whole entry, looked up): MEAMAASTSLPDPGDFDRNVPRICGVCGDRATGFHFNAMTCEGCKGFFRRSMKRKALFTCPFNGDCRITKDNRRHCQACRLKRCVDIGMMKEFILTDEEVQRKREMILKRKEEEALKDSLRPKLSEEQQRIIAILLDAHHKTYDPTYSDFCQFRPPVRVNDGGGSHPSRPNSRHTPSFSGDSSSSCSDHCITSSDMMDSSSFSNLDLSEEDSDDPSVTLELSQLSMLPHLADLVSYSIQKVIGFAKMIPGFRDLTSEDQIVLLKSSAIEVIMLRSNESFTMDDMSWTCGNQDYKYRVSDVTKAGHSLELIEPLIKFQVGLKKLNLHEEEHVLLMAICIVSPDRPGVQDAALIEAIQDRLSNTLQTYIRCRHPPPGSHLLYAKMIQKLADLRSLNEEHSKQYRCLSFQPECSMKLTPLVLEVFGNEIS

In this assay the target is human Vitamin D Receptor (VDR), VDR (gene 7421) (UniProt P11473). Briefly: ATG_VDR_TRANS: Attagene TRANS-FACTORIAL HepG2 Assay for human Vitamin D Receptor (VDR) (AID 2283022). How it is done:
ATG_TRANS is a cell-based, multiplexed-readout assay that uses HepG2, a human liver cell line, with measurements taken at 24 hours after chemical dosing in a 24-well plate.ATG_VDR_TRANS is one of 30 assay component(s) measured or calculated from the ATG_TRANS assay. It is designed to make measurements of mRNA induction, a form of inducible reporter, as detected with fluorescence intensity signals by Reverse transcription polymerase chain reaction (RT-PCR) and Capillary electrophoresis technology.Data from the assay component ATG_VDR_TRANS was analyzed into 1 assay endpoint. This assay endpoint, ATG_VDR_TRANS, was analyzed in the positive analysis fitting direction relative to DMSO as the negative control and baseline of activity. Using a type of inducible reporter, measures of mRNA for gain-of-signal activity can be used to understand the reporter gene at the transcription factor-level as they relate to the gene VDR. Furthermore, this assay endpoint can be referred to as a primary readout, because this assay has produced multiple assay endpoints where this one serves a reporter gene function. To generalize the intended target to other relatable targets, this assay endpoint is annotated to the nuclear receptor intended target family, where the subfamily is non-steroidal.
Human liver HepG2 cells are transiently transfected with multiple reporter transcription units (MRTUs) in 6-well plates using FuGene 6 reagent (Roche; 3 ml FuGene/1 mg DNA). The MRTU constructs are regulated by a cis-regulating element (promoter). […] A major difference between the CIS and TRANS system is that in CIS activities of endogenous TFs are measured, whereas the TRANS assay evaluates changes in activities of exogenous, chimeric NR-Gal4 proteins. […] At the end of 24 hour incubation, total RNA was isolated using TriZol reagent (Invitrogen). The isolated RNA is then reverse-transcribed using oligo(dT) primer and Mo-MLV reverse transcriptase (Invitrogen) with DNAse I (Ambion) treatment for 30 min. The one-tenth of the produced cDNA was amplified by PCR using Taq DNA polymerase (Invitrogen) and two reporter sequence-specific primers. The PCR products were fluorescently labeled by primer extension with 6-arboxyfluorescein (6-FAM) 5'-labeled reporter sequence-specific primer (2 min at 95 C, 20 s at 68 C and 10 min at 72 C) and these products were digested with 5U of HpaI (New England Biolabs) for 2h at 37 C. The fragments were purified using Qiaquick PCR columns (Qiagen), analyzed on an ABI 3130xL genetic analyzer (Applied Biosystems) with peak positions identified by using a set of X-rhodamine (ROX)-labeled MapMarker1000 molecular weight standards (BioVentures). The raw capillary electrophoresis data was processed using Attagraph software (Attagene).
In the case of `c1ccc2c(c1)Oc1ccccc1O2`, the call was inactive.

Turning to `CCOCn1c(-c2ccc(Cl)cc2)c(C#N)c(Br)c1C(F)(F)F`, the compound was called inactive.

As for `CN(C)c1ccc(N=O)cc1`, the outcome was inactive.

For the compound `O=C(NC(=O)c1c(F)cccc1F)Nc1cc(Cl)c(Oc2ncc(C(F)(F)F)cc2Cl)c(Cl)c1`, the call was inactive.

On to `CC(C)C(C)(N)C#N` (stereo not given), for which the compound was classed as inactive.

For the compound `CC(C)=CC1C(C(=O)OCc2cccc(Oc3ccccc3)c2)C1(C)C` (stereo not given), the result was inactive.

Turning to `COc1nn(C(=O)NS(=O)(=O)c2ccccc2OC(F)(F)F)c(=O)n1C`, the outcome was inactive.

In the case of `N#CCCC(Br)(C#N)CBr` (stereo not given), the result was inactive.

With `CC(C)(C)c1cc([N+](=O)[O-])cc(C(C)(C)C)c1O`, the compound was called inactive.

Take `O=[N+]([O-])c1cc([As](=O)(O)O)ccc1O`: the compound was classed as inactive.

Take `C[C@@H]1O[C@@H](O[C@H]2C[C@@H](O)[C@]3(CO)[C@H]4[C@H](O)C[C@]5(C)[C@@H](C6=CC(=O)OC6)CC[C@]5(O)[C@@H]4CC[C@]3(O)C2)[C@H](O)[C@H](O)[C@H]1O`: the outcome was inactive.

As for `CN(N=O)c1ccc([N+](=O)[O-])cc1`, the compound was called inactive.

With `NC(=O)CCl`, the result was inactive.

In the case of `C=CCN=C=S`, the compound was classed as inactive.

With `O=c1[nH]c2ccccc2n1C1CCN(CCCC(c2ccc(F)cc2)c2ccc(F)cc2)CC1`, the call was inactive.

On to `Nc1ccc(N)cc1`, for which the compound was classed as inactive.

On to `CC1(C)COP(Oc2ccccc2)OC1`, for which the compound was called inactive.

As for `CC(C)(COCC1CO1)COCC1CO1` (stereo not given), the call was inactive.

As for `C=C(C)C(=O)OCC(CC)CCCC` (stereo not given), the compound was called inactive.

As to `OC(Cc1ccccc1Cl)(Cn1cncn1)C1(Cl)CC1` (stereo not given), the outcome was inactive.

For `CC(c1ccccc1)(c1ccc(O)cc1)c1ccc(O)cc1`, the outcome was inactive.

For the compound `O=C(Cl)OCCOCCOC(=O)Cl`, the call was inactive.

In the case of `CC(C)CC(C)(c1ccc(O)cc1)c1ccc(O)cc1`, the compound was called inactive.

With `O=S(=O)(C(Cl)(Cl)Cl)C(Cl)(Cl)Cl`, the call was inactive.

Turning to `O=C(Cc1ccccc1)OCCc1ccccc1`, the call was inactive.

With `CCCSP(=S)(OCC)Oc1ccc(Cl)cc1Cl` (stereo not given), the outcome was inactive.

Regarding `C=CC(=O)[O][Sn]([CH2]CCC)([CH2]CCC)[CH2]CCC`, the compound was called inactive.

Turning to `CCCCOP(=O)(CCCC)OCCCC`, the compound was called inactive.

For `C=CC(Cl)CCl` (stereo not given), the result was inactive.

For `CS(=O)(=O)c1ccc(C(=O)C2C(=O)CCCC2=O)c(Cl)c1COCC(F)(F)F`, the compound was called inactive.

For `Clc1cccc(Cl)c1Cl`, the result was inactive.

Consider `CN(C)C(=S)S`, for which the call was inactive.

As to `CC1CC(=O)O1` (stereo not given), the compound was classed as inactive.

As for `CC(=Cc1ccccc1)[N+](=O)[O-]`, the call was inactive.

`Cc1cc(SCc2sc(-c3ccc(C(F)(F)F)c(F)c3)nc2C)ccc1OCC(=O)O`: the call was inactive.

As to `ClCCN1CCOCC1`, the call was inactive.

Turning to `CCCCS(=O)(=O)Cl`, the result was inactive.

`O=C/C(Cl)=C(/Cl)C(=O)O`: the compound was called inactive.

As to `CC(C)(c1ccc(O)c(-c2ccccc2)c1)c1ccc(O)c(-c2ccccc2)c1`, the compound was called inactive.

Turning to `CCNc1nc(NCC)nc(SC)n1`, the call was inactive.
